# Experimental data as given in PubChem BioAssay (NCATS).
# Inconclusive results are not listed. Unmarked numbers belong to inactive results. The source made the active and inactive calls. The call rests on the fitted dose curve; in most records, active means well fitted cell-killing curve with a large enough effect; inconclusive means small, poorly fitted or top-dose-only effect; inactive means no such curve, though single readings can be large or run the other way.
# Assay: qHTS of pediatric cancer cell lines to identify multiple opportunities for drug repurposing: Primary screen for SK-N-SH cells (AID 1347098); further: nearly all actives have a fitted effect of over 65% in size
# Conditions: SK-N-SH viability, CellTiter-Glo luminescence, 48 h; series mostly up to 57 µM; activity change, negative = cytotoxic: at the top concentration
# Text: Drug repurposing or repositioning has been offered as a strategy for drug development in oncology programs. This approach has special potential for childhood cancers and other rare or orphan diseases, where the expected return on new drug development has been a disincentive to pharmaceuticals.
# In this project we exploit the poly-pharmacology of drugs to discover new indications via phenotypic screening of a panel of 19 well-characterized cell lines derived from solid tumors seen in children and adolescents. The goal is to identify approved drugs with previously unrecognized anticancer properties that has the potential to reveal new mechanisms and biological processes involved in carcinogenesis or drug resistance. We employed a titration-based paradigm (quantitative high-throughput screening or qHTS), where all compounds were tested at multiple concentrations for their effect on cell viability. Concentration-response curves (CRCs) were derived directly from the primary screen, and both potency and efficacy values were used to identify compounds with robust bioactivity profiles. We screened the NIH Chemical Genomics Center (NCGC) Pharmaceutical Collection (NPC) and Mechanism Interrogation Plate (MIPE) small molecule collections of approved and investigational compounds against these cell lines; and measured metabolically active cells after 48 hours of compound treatment as a proxy for cell viability.
# Assay Submitter: Nathalia J. Martinez, National Center for Advancing Translational Sciences, National Institutes of Health, Rockville, MD, USA; email: natalia.martinez@nih.gov
# [1] Shen, M et al. Quantitative high-throughput phenotypic screening of pediatric cancer cell lines identifies multiple opportunities for drug repurposing. Oncotarget 2017 Dec 19;9(4):4758-4772. PMID 29435139.
# The cells were obtained from University of North Carolina (UNC), Pediatric Preclinical Testing Program (PPT), and Coriell Institute (CI).
# qHTS cell viability assay:
# Cells were assayed in growth media at a density of 500-1,000 cells/well. Five microliters of cells were dispensed into 1,536-well, white, solid-bottom, TC-treated plates (Greiner Bio One) using a multidrop dispenser and incubated at 37 degrees C, 5% CO2, under a humidified atmosphere for 5 hours. Twenty-three nanoliters of compounds and controls (neutral control DMSO or positive control bortezomib at final concentration of 2.3 µM) were subsequently transferred by Kalypsys pintool. For primary screens, the MIPE collection was tested at 11-point dilutions (final concentrations range from 0.78 nM to 46 µM) and the NPC collection at 8-point dilutions (final concentrations range from 0.59 nM to 46 µM). Compounds tested in follow-up screens were assayed at 11-point dilutions. Cells were incubated for 48 hours, followed by addition of 3 µL of CellTiter-Glo (Promega). After a 15 min incubation at room temperature, samples were analyzed for luminescence intensity using a ViewLux High-throughput CCD imager equipped with clear filters.
# On the % scale 0 is the no-effect control and ±100 the full control effect; potency means the concentration at half of the fitted maximal effect.
Structure (SMILES),"activity change, negative = cytotoxic",Potency
c1ccc(N2CCNCC2)cc1,-1.67%,–
CCCCCCC(=O)CCCCCC/C=C/C[C@@H](O)[C@H](O)[C@@](N)(CO)C(=O)O,-8.57% [at 20 µM],–
O=C(CCCN1CCC2(CC1)C(=O)NCN2c1ccccc1)c1ccc(F)cc1,1.55%,–
Cc1ncsc1CCCl,-4.81%,–
CC(C)N(CCC(C(N)=O)(c1ccccc1)c1ccccn1)C(C)C (stereo not given),-6.04%,–
COC(=O)[C@@H](N)CCCN/C(N)=N/[N+](=O)[O-],9.46%,–
C=CCC1([C@H](C)CCC)C(=O)NC(=O)NC1=O,-9.76% [at 115 µM],–
NC(=O)c1cc([N+](=O)[O-])cc([N+](=O)[O-])c1,11.4%,–
CC(Cc1ccccc1)N(C)Cc1ccco1 (stereo not given),0.531%,–
Oc1ccc(Cl)cc1,10.6%,–
O=P1(N(CCCl)CCCl)NCCCO1 (stereo not given),–,inactive
C[C@]12CC[C@@H]3c4ccc(OC(=O)N(CCCl)CCCl)cc4CC[C@H]3[C@@H]1CC[C@@H]2OP(=O)(O)O,3.79%,–
CC(C)(N)Cc1ccccc1Cl,16.7%,–
COC(=O)C(Cl)C(=O)OC,9.51%,–
CC(Cc1ccccc1)NCCn1cnc2c1c(=O)n(C)c(=O)n2C (stereo not given),3.39% [at 115 µM],–
CCN(CC)CCc1c[nH]c2ccccc12,–,37 µM (active)
Clc1cccc(SC2CCNCC2)n1,-7.75%,–
CCc1cc2c(s1)-n1c(C)nnc1CN=C2c1ccccc1Cl,0.0971%,–
C[N+]1(CCF)[C@@H]2CC[C@H]1CC(OC(=O)C(O)(c1ccccc1)c1ccccc1)C2 (stereo not given in full),2.42%,–
COc1ccc2c3c1O[C@H]1[C@H](O)CC[C@H]4[C@@H](C2)N(C)CC[C@@]341,9.95% [at 115 µM],–

Structure (SMILES),"activity change, negative = cytotoxic",Potency
CNCC(=O)c1ccc(O)c(O)c1,-6.24%,–
CNC(C)(C)Cc1ccccc1,6.93%,–
O=C1CN=C(c2ccccc2)c2cc([N+](=O)[O-])ccc2N1,-0.188%,–
O=c1oc2ccccc2c(O)c1Cc1c(O)c2ccccc2oc1=O,6.86%,–
CCN[C@@H](C)Cc1cccc(C(F)(F)F)c1,-16.4%,–
CN1C(=O)NC(=O)C(C)(C2=CCCCC2)C1=O (stereo not given),5.2%,–
Nc1nc(N)nc(NC2CC2)n1,-5.83%,–
O=[N+]([O-])O[C@H]1CO[C@H]2[C@@H]1OC[C@H]2O[N+](=O)[O-],18.8%,–
COc1cccc2c1C(=O)c1c(O)c3c(c(O)c1C2=O)C[C@@](O)(C(=O)CO)CC3OC1CC(N2CCOC(OC)C2)C(O)C(C)O1 (stereo not given in full),–,0.0217 µM (active)
O=C1c2ccccc2C(=O)C1C(=O)C(c1ccccc1)c1ccccc1,-21.9%,–
NNc1ccccc1,3.32%,–
CC(C)(C)NCC(O)c1cc(Cl)c(N)c(C(F)(F)F)c1 (stereo not given),1.55%,–
CCN(CCO)CCn1c(Cc2ccccc2)nc2c1c(=O)n(C)c(=O)n2C,-8.68%,–
O=C(N/N=C/c1ccc([N+](=O)[O-])o1)c1cc([N+](=O)[O-])cc([N+](=O)[O-])c1O,9.12%,–
O=C1c2ccccc2C(=O)c2ccccc21,3.57% [at 20 µM],–
C[C@@H](N)[C@@H](O)c1ccccc1,-3.56%,–
CCN[C@@H](C)Cc1ccccc1,1.89% [at 115 µM],–
COP(=S)(OC)Oc1ccc(SC)c(C)c1,-25.7%,–
C[C@H](N)C(=O)c1ccccc1,-19.8% [at 192 µM],–
COc1cccc([C@@]2(O)CCCC[C@@H]2CN(C)C)c1,1.52%,–
